In paper PMC8384837, “Expanding the binding specificity for RNA recognition by a PUF domain”:
Positions count from the first letter of the chain named.

Columns and labels:
Assay in all cases: yeast three-hybrid, YBZ-1, SC-Leu-His + 0.5 mM 3-AT, 4 days
Settings in all cases: tags: N-Gal4 AD-HA kept; label: inside an RPR1-promoter hybrid RNA with tandem MS2 sites; ssRNA
PUM1 PUF domain R1-RMT = PUM1 PUF domain R1-RMT (Homo sapiens, UniProt Q14671 828-1176, S863R;R864M;Q867T)
Outline: (§1)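 The interaction score is the log change in variant frequency from input to selection. Scores were computed in log2 with a pseudocount of 1 for absent variants, using Illumina sequencing of PCR-amplified repeat regions. The input came from four days on SC-Leu and the selection from four days on SC-Leu-His + 0.5 mM 3-AT. The cells were strain YBZ-1 (LexA–MS2 coat fusion, HIS3 reporter) co-expressing Pumilio-1 PUF domain libraries and matching RNA elements from a centromeric plasmid.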

PUM1 PUF domain R6-QWM = target: T1, PUM1 PUF domain R6-QWM (Homo sapiens, UniProt Q14671 828-1176, N1043Q;Y1044W;Q1047M)
T1 sequence: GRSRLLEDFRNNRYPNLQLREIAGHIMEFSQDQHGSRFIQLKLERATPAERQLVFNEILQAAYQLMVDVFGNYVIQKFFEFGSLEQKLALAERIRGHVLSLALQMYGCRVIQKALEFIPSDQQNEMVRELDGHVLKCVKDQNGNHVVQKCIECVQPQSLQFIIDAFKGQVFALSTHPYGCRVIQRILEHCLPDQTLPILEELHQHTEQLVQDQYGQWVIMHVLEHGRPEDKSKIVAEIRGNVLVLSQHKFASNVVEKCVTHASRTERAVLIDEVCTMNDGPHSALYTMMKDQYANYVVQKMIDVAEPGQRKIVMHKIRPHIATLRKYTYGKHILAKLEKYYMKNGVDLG
Outline: as §1

PUM1 PUF domain R6-LFV = target: T2, PUM1 PUF domain R6-LFV (Homo sapiens, UniProt Q14671 828-1176, N1043L;Y1044F;Q1047V)
T2 sequence: T1 sequence with Q216L, W217F, M220V
Outline: as §1

PUM1 PUF domain R6-AYG = target: T3, PUM1 PUF domain R6-AYG (Homo sapiens, UniProt Q14671 828-1176, N1043A;Q1047G)
T3 sequence: T1 sequence with Q216A, W217Y, M220G
Outline: as §1

PUM1 PUF domain R8-RKR = PUM1 PUF domain R8-RKR (Homo sapiens, UniProt Q14671 828-1176, N1122R;Y1123K;Q1126R)
Outline: as §1

PUM1 PUF domain R8-SRR = PUM1 PUF domain R8-SRR (Homo sapiens, UniProt Q14671 828-1176, N1122S;Y1123R;Q1126R)
Outline: as §1

PUM1 PUF domain R8-SFK = PUM1 PUF domain R8-SFK (Homo sapiens, UniProt Q14671 828-1176, N1122S;Y1123F;Q1126K)
Outline: as §1

PUM1 PUF domain R7-NPR = PUM1 PUF domain R7-NPR (Homo sapiens, UniProt Q14671 828-1176, S1079N;N1080P;E1083R)
Outline: as §1

PUM1 PUF domain R7-TTG = PUM1 PUF domain R7-TTG (Homo sapiens, UniProt Q14671 828-1176, S1079T;N1080T;E1083G)
Outline: as §1

PUM1 PUF domain R3-CFG = PUM1 PUF domain R3-CFG (Homo sapiens, UniProt Q14671 828-1176, R936F;Q939G)
Outline: as §1

PUM1 PUF domain R3-VNE = PUM1 PUF domain R3-VNE (Homo sapiens, UniProt Q14671 828-1176, C935V;R936N;Q939E)
Outline: as §1

## GGCUAGAACUAGUGGAUCCCCCGGCGCCCGGCGGCUCGAGCCCGGGUAAGUGUAAAUGGUCUGCAUGCCGCCGGGCGCCAUGCCUGCAGGUCGACUCUAGAAAACAUG
PUM1 PUF domain R1-RMT
  binding signal: 1.2 log2 enrichment (interaction score)

## GGCUAGAACUAGUGGAUCCCCCGGCGCCCGGCGGCUCGAGCCCGGGUAAGUGAAAAUAGUCUGCAUGCCGCCGGGCGCCAUGCCUGCAGGUCGACUCUAGAAAACAUG
PUM1 PUF domain R6-QWM
  binding signal: 4.68 log2 enrichment (interaction score)
PUM1 PUF domain R6-LFV
  binding signal: 5.6 log2 enrichment (interaction score)
PUM1 PUF domain R6-AYG
  binding signal: 2.71 log2 enrichment (interaction score)

## GGCUAGAACUAGUGGAUCCCCCGGCGCCCGGCGGCUCGAGCCCGGGUAAGUGUAAAUUGUCUGCAUGCCGCCGGGCGCCAUGCCUGCAGGUCGACUCUAGAAAACAUG
PUM1 PUF domain R1-RMT
  binding signal: 3.66 log2 enrichment (interaction score)

## GGCUAGAACUAGUGGAUCCCCCGGCGCCCGGCGGCUCGAGCCCGGGUAAGCGUAAAUAGUCUGCAUGCCGCCGGGCGCCAUGCCUGCAGGUCGACUCUAGAAAACAUG
PUM1 PUF domain R8-RKR
  binding signal: 5.43 log2 enrichment (interaction score)
PUM1 PUF domain R8-SRR
  binding signal: 2.8 log2 enrichment (interaction score)
PUM1 PUF domain R8-SFK
  binding signal: 5.53 log2 enrichment (interaction score)

## GGCUAGAACUAGUGGAUCCCCCGGCGCCCGGCGGCUCGAGCCCGGGUAAGUUUAAAUAGUCUGCAUGCCGCCGGGCGCCAUGCCUGCAGGUCGACUCUAGAAAACAUG
PUM1 PUF domain R7-NPR
  binding signal: 5.02 log2 enrichment (interaction score)
PUM1 PUF domain R7-TTG
  binding signal: 3.76 log2 enrichment (interaction score)

## GGCUAGAACUAGUGGAUCCCCCGGCGCCCGGCGGCUCGAGCCCGGGUAAGUCUAAAUAGUCUGCAUGCCGCCGGGCGCCAUGCCUGCAGGUCGACUCUAGAAAACAUG
PUM1 PUF domain R7-NPR
  binding signal: 0.79 log2 enrichment (interaction score)

## GGCUAGAACUAGUGGAUCCCCCGGCGCCCGGCGGCUCGAGCCCGGGUAAGUGUAAGUAGUCUGCAUGCCGCCGGGCGCCAUGCCUGCAGGUCGACUCUAGAAAACAUG
PUM1 PUF domain R3-CFG
  binding signal: 1.61 log2 enrichment (interaction score)
PUM1 PUF domain R3-VNE
  binding signal: 0.75 log2 enrichment (interaction score)

## GGCUAGAACUAGUGGAUCCCCCGGCGCCCGGCGGCUCGAGCCCGGGUAAGGGUAAAUAGUCUGCAUGCCGCCGGGCGCCAUGCCUGCAGGUCGACUCUAGAAAACAUG
PUM1 PUF domain R8-SFK
  binding signal: 2.09 log2 enrichment (interaction score)
